Test results reported in PubChem BioAssay (NCI).
This is part of a sample that, as a whole, favours compounds with a hit. Of some 83,000 tested, about 20% had one in any assay.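 Growth was measured after 48 h exposure to one concentration of compound in 96-well plates. Values under 10 count as active.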 Activity calls are given as the source filed them.

Each compound was assayed on OVCAR-3 ovarian (assay: NCI-60 one-dose screen, 48 h (100 = growth as untreated, 0 = no growth, -100 = all killed)). Conditions: 10 µM unless noted.
Protocol: Growth inhibition of the OVCAR-3 human tumor cell line is measured as a screen for anti-cancer activity. Cells are grown in 96 well plates and exposed to the test compound for 48 hours. Compounds are tested at a single concentration, which is 10^-5 M for most compounds. The reported endpoint is percent growth (GI% or GIPRCNT), where numbers from 0 - 100% represent growth inhibition, and numbers from -100% - 0 represent cell death. For example, a value of 40 represents 60% growth inhibition. A value of 0 means no net growth occurred over the course of the experiment. A value of -40 indicates 40% of cells at the beginning of the experiment died by the end of the experiment. A value of -100 means all cells are dead at the end of the experiment.
NCI-60 Human Tumor Cell Lines Screen was performed using the standard one-dose NCI protocol, which is described in more detail at https://dtp.cancer.gov/discovery_development/nci-60/default.htm.
Compounds with GIPRCNT values below 10 were considered active. Activity score was based on GIPRCNT using the following formula: […]
Score is 0 for GIPRCNT values of 100 or above, 50 for GIPRCNT values of 0, and 100 for GIPRCNT values of -100.
With `COc1ccc(-c2nnc(-c3ccc4c(c3)nc(-c3ccncc3)n4C3CCCCC3)o2)cc1` the growth was 67.3% (inactive). With `COc1ccc(OC)c(C(=O)/C=C/c2cc3c(c(OC)c2OC)OCO3)c1` the growth was 59.4% (inactive). `CCCC(=O)NC(c1ccc2c(c1)OCO2)c1ccc2cccnc2c1O` (stereo not given) was tested, and the growth was 36.9% (inactive). For `O=C1Nc2ccccc2/C1=C\c1nc(-c2ccccc2F)n2ccccc12`, the growth was 6.22% (active). With `CCOC(=O)c1ccc2[nH]c(O)c(C(=Nc3ccc(N(C)C(=O)CN4CCN(C)CC4)cc3)c3ccccc3)c2c1` the growth was -76.5% (active). In the case of `O=C1Nc2ccccc2[C@]12CC(c1ccccc1)=NN2`, the growth is reported as 27.7% (inactive). `COc1ccc(-c2ccc3cnc4sc(-c5ccc(OC)cc5)nc4c3n2)cc1` was tested, and the growth was 101% (inactive). `CN(C)Cc1ccc(NC(=O)c2cncc(C#Cc3cnc(N)c4ncccc34)c2)cc1F` was tested, and the growth was 87.9% (inactive). `Cn1cc(-c2nc(-c3c[nH]c4ccncc34)cs2)c2ccccc21` was tested, and the growth was 85.8% (inactive). With `O=C1CC(N2C(=O)/C(=C/C(Cl)=C\c3ccc([N+](=O)[O-])cc3)SC2=S)C(=O)N1c1ccc(Cl)cc1` (stereo not given) the growth was -35.4% (active). For `N#Cc1c(-c2ccc(Cl)cc2)nc(SCC(=O)NC2=NN=C(c3ccccc3)CS2)[nH]c1=O`, the growth was 83.7% (inactive). In the case of `CC1=Nc2cnc(Nc3ccc(OCCN4CCCCC4)cc3)nc2Nc2ccccc21`, the growth is reported as 68.9% (inactive). For `CCOC(=O)c1c(C)c2c(n1C)CSc1cc(C(=O)c3ccccc3)c(=O)[nH]c1-2`, the growth was 108% [100 µM] (inactive). In the case of `Cn1cc(-c2csc(-c3c[nH]c4ccc(Br)cc34)n2)c2cnccc21`, the growth is reported as -91.9% (active). With `COC(=O)c1n[nH]c2ccc3nc(-c4cn[nH]c4C(F)(F)F)c4c(c3c12)CCCC4` the growth was 56.4% (inactive). For `COc1cc(OC)c2sc(-c3ccc(-n4cncc4-c4ccc(OC)c(OC)c4)cc3)nc2c1`, the growth was 43.7% (inactive). `COC(=O)[C@]1(C)CCC[C@]2(C)[C@H]3C[C@H]4C(C(C)C)=C[C@]3(CC[C@H]21)[C@H]1[C@@H]4[C@@H](OCCC#N)CC[C@@H]1OCCC#N` was tested, and the growth was 22.7% (inactive). In the case of `O=C1/C(=C/c2ccc(F)cc2)COc2ccc(O)c(O)c21`, the growth is reported as -2.58% (active). In the case of `COc1cc(-c2nc(SCC(C)C)nc(Nc3cccc4ccccc34)c2C#N)cc(OC)c1OC`, the growth is reported as 117% (inactive). In the case of `Cn1ccnc1C(=O)C(=O)Nc1ccc(CC(=O)Nc2ccccc2)cc1`, the growth is reported as 108% (inactive). With `CC1(C)c2[nH]c3ccccc3c2C[C@]2(C)[C@H]3CC=C4[C@@H]5C[C@@](C)(C(N)=O)CC[C@]5(C)CC[C@@]4(C)[C@]3(C)CC[C@@H]12` the growth was 58.3% (inactive). `OCCCC1CCN(C(Cc2ccccc2)c2ccccc2)CC1` (stereo not given) was tested, and the growth was 89.2% (inactive). In the case of `O=C(Nc1ncc(Cc2ccc(Cl)c(C(F)(F)F)c2)s1)c1ccc2nnsc2c1`, the growth is reported as 58.5% (inactive). For `CC1Cc2c(Cl)ncnc2N(C)c2ccc(F)cc21` (stereo not given), the growth was 106% (inactive). With `C=C1C(=O)O[C@H]2[C@H]1CC/C(COC(=O)NCc1ccc(Cn3c(=O)sn(CCI)c3=O)cc1)=C\CC[C@@]1(C)O[C@@H]21` the growth was -55.4% (active). For `Cc1ccc(/C=N/Nc2nc(Nc3ccccc3)nc(-n3nc(C)cc3C)n2)cc1`, the growth was 14.3% (inactive). For `Cc1nc2ncnc(Cl)c2[nH]1`, the growth was 108% (inactive). In the case of `CC12CCC3c4ccccc4CCC3(CO1)C2` (stereo not given), the growth is reported as 115% (inactive). In the case of `CCN1CCN(Cc2cn(CC(=O)Nc3ccc4c(ccn4Cc4ccccc4)c3)nn2)CC1`, the growth is reported as 102% (inactive). `CC1=C(Nc2ccc(N3CCN(C)CC3)cc2)C(=O)c2cncnc2C1=O` was tested, and the growth was -34.8% (active). For `COc1ccc2[nH]cc(-c3nc(-c4c[nH]c5ccncc45)cs3)c2c1`, the growth was -13.2% (active). With `CNC(=O)c1cc(Oc2ccc3nc(NC(C)=O)sc3c2)ccn1` the growth was 105% (inactive). In the case of `N#C/C(=C/c1ccc([N+](=O)[O-])cc1)n1nnc2cc(F)c(F)cc21`, the growth is reported as 30.6% (inactive). With `O=C(Cn1cc(CN2CCCCCC2)nn1)Nc1ccc2c(ccn2Cc2ccccc2)c1` the growth was 95.7% (inactive). `O=[N+]([O-])/C(=C/C=C/c1ccccc1)c1ccccc1` was tested, and the growth was 1.93% (active). `Fc1ccc(-c2nn(-c3ccccc3)cc2-c2nc3ccccc3o2)cc1` was tested, and the growth was 45.1% (inactive). In the case of `O=C1/C(=C/c2ccc(Cl)cc2)COc2ccc(O)c(O)c21`, the growth is reported as -27.2% (active). In the case of `COc1cc(/C=C/C(=O)c2cccc(Nc3nc(Nc4ccccc4)nc(Nc4ccccc4)n3)c2)cc(OC)c1OC`, the growth is reported as 44.9% (inactive). For `O=C1/C(=C/c2ccc(F)cc2)COc2ccc(O)cc21`, the growth was 92.4% (inactive). In the case of `CCCCCCCCCCCCCCCCCCOc1ccccc1CC(=O)NCC[N+]1(C)CCCC1`, the growth is reported as 39% (inactive).
